Source: PubChem BioAssay (National Center for Advancing Translational Sciences (NCATS))
The sample as a whole holds a higher share of hits than the screen did.
Pf Dd2 inh: blocks in vitro growth of P. falciparum Dd2; P. falciparum Dd2 growth, SYBR Green, 72 h; Potency, µM (top dose mostly 28.9 µM), for inactives: at the top dose activity, negative = inhibition, hits mostly inhibitors; 120,000 tested, 4.3% active; active = well fitted inhibition curve with a large enough effect;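 also: plate controls were DMSO vehicle for no effect and reference drug for full effect; nearly all actives have a fitted effect of over 65% in size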
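Readout: SYBR Green fluorescence, 485 nm excitation, 535 nm emission, after ~16 h lysis at 37C. Before that, Dd2-infected red cells (2.5% hematocrit) grew 72 h with compound, 29 uM top final concentration.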
Numbers without * were called inactive; i = inactive; [ ] = dose if it differs, or a comment. Potency is read from the fitted curve at half-maximal effect.

SMILES	Pf Dd2 inh
COc1ccc(-c2nn(-c3ccccc3C)cc2CN(C)CCN2CCOCC2)cc1F	11µM*
CCn1cc(S(=O)(=O)c2cc(C)cc(C)c2)c(=O)c2cc(F)c(N3CCOCC3)cc21	20%
CCOc1ccccc1C(=O)N[C@@H]1CN(Cc2ccncc2)C[C@H]1CN(C)C	5µM*
Cc1cc(C)n(-c2nc3ccccc3nc2Nc2ccc(Cl)cc2Cl)n1	43%
COc1cccc(-c2cc(C3CCN(S(=O)(=O)c4ccc(F)cc4F)CC3)[nH]n2)c1	7.1µM*
Cc1cnc(C(=O)N2CCCCCCn3c(nnc3-c3ccc(F)cc3)CC2)cn1	-22%
COc1cc(CNCCc2ccc(Cl)cc2)ccc1OCC(O)CN1CCOCC1 (stereo not given)	11µM*
O=C(NC1CCCCC1)[C@H]1CN2CC[C@H]1C[C@@H]2Cn1cc(C2(O)CCCCC2)nn1	-9%[44.1 µM]
Cc1ccc(CN2C(=O)NC3(CCCN(C(=O)c4cccc(Cl)c4)C3)C2=O)cc1 (stereo not given)	i
COCC1(CNC(=O)C2CCOCC2)C[C@@H](O)[C@@H](O)C1 (stereo not given in full)	48%[44.1 µM]
Cc1c(-c2ccccc2)c(=O)oc2ccc(OC(=O)N3CCOCC3)cc12	i
COc1ccc(-c2nc3scc(CCNS(=O)(=O)c4ccc5c(c4)OCCO5)n3n2)cc1OC	-2%
CC1=C(C(=O)OC(C)C)C(c2ccccc2)NC(=O)N1 (stereo not given)	-7%
Cc1ccc(C(=O)N2CC[C@H](c3n[nH]c(C)n3)[C@H](NC(=O)C3CC3)C2)cc1	63%
O=C(NCc1ccc(OC(F)(F)F)cc1)NC1CCc2n[nH]c(=O)n2CC1 (stereo not given)	i
CCN(CC)C(=O)[C@@H]1C[C@H](NC(=O)COc2cccc(F)c2)CN1C	-19%
CCN1C(=O)C2CC3(CCN(C(=O)c4ccncc4)CC3)CN2C1=O (stereo not given)	5%
Cc1cccc(C(=O)N2CCC(N3CC4CC(C3)[C@H]3CCCC(=O)N3C4)CC2)c1 (stereo not given in full)	-19%
COc1ccccc1CC(=O)N1CCC[C@H]1c1nc(-c2ccc(C)cc2)no1	i
CC(C)(C)C1CCC2(CC1)NC(=O)N(CC(=O)NC1CCc3ccccc31)C2=O (stereo not given)	-22%
Cc1ccc(-c2nc3c(c(SCC(=O)N(C)c4ccccc4)n2)Cc2c(CO)cnc(C)c2O3)cc1	5.6µM*
O=[S+]1([O-])NC2(CCN(Cc3ccccn3)CC2)CNc2ccccc21	i
Cc1ccccc1NC(=O)Cn1c(=O)n(CCCC(=O)NCc2ccc3c(c2)OCO3)c(=O)c2ccccc21	22%
CCCN(CCC)CCNC(=O)C1CCN(c2nc3ccc(CC)cc3s2)CC1	7.1µM*
COc1ccc(CNC(=O)CCNS(=O)(=O)c2ccc3c(c2)CCCC(=O)N3)cc1	i
SMILES	Pf Dd2 inh
O=C(CC1=CCCCC1)N1CCC2(CC1)CC(O)CCO2 (stereo not given)	18%
CC(C)(Oc1nn(CCN2CCOCC2)c2ccccc12)C(=O)NCc1ccccc1	11µM*
COc1ccc(-n2nc(C(=O)N(C)c3cc(C)ccc3C)c3c4ccccc4n(C)c3c2=O)cc1Cl	22%
CCCC1CCN(C(=O)c2coc(COc3ccc4ccc(OC)cc4c3)n2)C1 (stereo not given)	-21%
COc1cccc(OC)c1C(=O)Nc1ccc2c(c1)N(C(C)=O)CCC2	74%
COc1cc(CN(C)C(=O)c2c(C)noc2-c2ccc(C(C)(C)C)cc2)cc(OC)c1OC	-5%
CCCc1noc(-c2ccn3c(CNC(=O)c4ccccc4Cl)nnc3c2)n1	-15%
CCOC(=O)CCNC(=O)N1CCC(N2C(=O)C3(CCCCC3)C2c2ccncc2)CC1 (stereo not given)	-1%
CC(C)c1noc(C2Cc3ccccc3N2C(=O)NC2CCCC2)n1 (stereo not given)	-24%[5.79 µM]
COc1cccc(-c2noc(COc3cccc(C)c3C)n2)c1	36%
CCc1ccc(CN2CCC([C@@H]3CNC[C@H]3CO)CC2)cc1	41%
O=S(=O)(c1ccc(Cl)cc1)c1nc(-c2cccs2)oc1SCc1ccccc1F	-19%
Cc1cc(OC2CN(Cc3ccc(C(F)(F)F)cc3)C2)ccc1F	i
CC(=O)NC1(C)CCN(Cc2ccccc2-c2ccccc2Oc2ccccc2)C1 (stereo not given)	5µM*
O=C(O)[C@]12CN(Cc3ccncc3)C[C@H]1CN(C1CCOCC1)C2	-12%
COC(=O)c1ccc(NC(=O)c2cc(S(=O)(=O)N3CCOCC3)cn2C)cc1	12%
O=C(NCCc1ccncc1)C1c2ccccc2C(=O)N(Cc2ccccc2)C12CCCC2 (stereo not given)	-29%
CCC(=O)Nc1ccccc1C(=O)OCc1cc(=O)n2cc(C)sc2n1	123%
CCC(=O)N1CCc2nc(N3CCN(Cc4cccnc4)CC3)sc2C1	i
O=c1c2cnn(-c3ccc(F)cc3)c2ncn1Cc1cccc(Cl)c1	41%[0.594 µM]
COc1ccc(N2CCN(CCCNC(=O)c3cc(Nc4ccccc4OC)nc4ccccc34)CC2)cc1	-16%
COc1ccc(Cl)cc1NC(=O)c1cc(S(=O)(=O)N(C)Cc2ccccc2)ccc1F	84%
O=C(Cn1c(=O)n(Cc2ccc3c(c2)OCO3)c(=O)c2oc3ccccc3c21)Nc1ccc(F)cc1	-26%
CCc1cc(=O)n(CC(=O)Nc2ccc(OC)cc2)c(-c2ccccc2)n1	-1%
Cc1ccccc1C(=O)N1CC(C(=O)NCCc2ccncc2)C2(CCOCC2)C1 (stereo not given)	-6%
SMILES	Pf Dd2 inh
CCN(CC)CCNCc1ccc(-c2ccccc2)o1	3.2µM*
COc1cccc(C(=O)Nc2ccccc2-c2nc3ccccc3s2)c1	i
COc1cccc(C(=O)N(Cc2cccc(F)c2)C2CCS(=O)(=O)C2)c1 (stereo not given)	-6%
O=C1NC(=NC2CCCCC2)C2(CCCN(Cc3ccsc3)C2)N1c1cc(F)cc(F)c1 (stereo not given)	7.9µM*
O=C(c1ccccc1Cl)N1CCC(c2nc3ccccc3s2)CC1	88%
Cc1ccccc1N(C)C1CN(Cc2cccnc2)C1	13µM*
Cc1ccc(CN2CC[C@@H]3[C@H]2C(=O)NC[C@H](CCC(=O)Nc2ccccc2)N3C)cc1	11µM*
COc1ccc(C2Nc3ccccc3-c3cc(C)nn32)c(OC)c1 (stereo not given)	-2%
COc1ccccc1C(=O)Nc1ccc(-c2cc(C(F)(F)F)nn2-c2ccccc2)cc1	46%
Cc1ccsc1CN(Cc1ccco1)C(=O)c1ccc(Cl)cc1	13%
CCCS(=O)(=O)N1CCC(C2CCNC2)CC1 (stereo not given)	20%
CN(Cc1cccn1C)C(=O)Nc1ccccc1	4%[44.1 µM]
Cc1nc(CC(=O)N2CC[C@@H]3[C@@H](CCC(=O)N3CCN)C2)c(C)s1	-17%
Cn1nnc(-c2ccc(C(=O)N3CCCC4(CCNCC4)CC3)cc2)n1	-7%
COCCOc1cc(C)c2c(c1C)C[C@H](C(C)C(=O)N1CCSCC1)CC2 (stereo not given in full)	10µM*
COCC(=O)N1CCC(O)(c2ccccc2)[C@H](N2CCCC2)C1 (stereo not given in full)	17%[5.79 µM]
COc1ccccc1CN1Cc2cc(NC(=O)Cc3ccc(F)cc3)ccc2OC(C)C1=O (stereo not given)	-13%
